# Bioassay records: PubChem, National Center for Advancing Translational Sciences (NCATS)
# An excerpt weighted towards active compounds, which were near 7.4% of everything screened.
# ELG1 genotoxic = inducers of genotoxicity in HEK293T ELG1-luciferase cells; Potency, µM (top dose mostly 46 µM), actives largely listed as activators; 330,000 compounds, 1.3% hits; HEK293T ELG1-luciferase reporter, luminescence, 16 h; further: nearly all actives have a fitted effect of over 60% in size
#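 16 hr compound incubation (37 °C, 5% CO2) of HEK293T cells carrying luciferase-tagged ELG1; luciferase then measured by ONE-Glo luminescence after 30 min at RT.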
# Rab9 promoter act = Rab9 promoter activation | Huh7 Rab9 promoter-luciferase reporter, luminescence, 24 h | Potency, µM (highest dose often 9.22 µM), usual class: activators | 320,000 compounds, 2.8% hits | AID 485297; further: nearly all actives have a fitted effect of over 60% in size
#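 Cell-based reporter: Huh7 stable for Rab9 promoter-driven luciferase, plated in reduced-serum medium with 10% FBS at 1500 cells/well, compound-treated 24 h at 37 °C, luminescence read after 10 min reagent.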
# FLuc modulator = counter-screen for miR-21 project: firefly luciferase inhibitors or activators; P08659; purified FLuc, Km substrates, luminescence inhibition; Potency, µM (series often up to 57.5 µM), actives largely listed as inhibitors; 360,000 compounds, 6.9% hits; further: nearly all actives have a fitted effect of over 55% in size
# Target sequence (P08659 whole entry, looked up): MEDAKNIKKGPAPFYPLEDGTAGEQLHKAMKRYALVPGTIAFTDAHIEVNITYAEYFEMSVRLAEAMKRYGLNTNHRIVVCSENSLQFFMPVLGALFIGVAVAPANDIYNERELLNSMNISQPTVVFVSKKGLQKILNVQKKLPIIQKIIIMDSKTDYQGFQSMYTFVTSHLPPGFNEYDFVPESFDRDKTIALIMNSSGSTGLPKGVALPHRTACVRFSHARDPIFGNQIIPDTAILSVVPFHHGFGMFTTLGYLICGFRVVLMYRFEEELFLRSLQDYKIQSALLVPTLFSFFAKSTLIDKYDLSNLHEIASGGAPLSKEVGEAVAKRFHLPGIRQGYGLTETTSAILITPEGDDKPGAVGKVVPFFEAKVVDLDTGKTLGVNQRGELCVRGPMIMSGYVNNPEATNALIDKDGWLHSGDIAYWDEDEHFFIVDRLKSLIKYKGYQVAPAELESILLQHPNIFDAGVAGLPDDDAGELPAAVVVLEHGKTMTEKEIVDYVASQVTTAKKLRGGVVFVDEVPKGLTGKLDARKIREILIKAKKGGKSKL
#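 Purified P. pyralis luciferase (10nM final) with 10uM D-luciferin and 10uM ATP (Km levels) in 50mM Tris acetate pH 7.5, 10mM Mg acetate, 0.01% Tween-20, 0.05% BSA; qHTS 6-point titration, ~60 µM downward; luminescence read.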
# Luc counter = blocks Kinase-Glo luciferase, a counter-screen artifact. Potency, µM (titrated, usually from 38.3 µM), most hits filed as inhibitors. Q27757. AID 1379. 200,000 compounds, 0.28% hits. Kinase-Glo luciferase, ATP luminescence, 8 min; further: nearly all actives have a fitted effect of over 60% in size
#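 Substrate mix (final 50 mM imidazole pH 7.2, 50 mM KCl, 7 mM MgCl2, 10 uM ATP, 0.01% Tween 20, 0.05% BSA) plus pin-tool compound, then Kinase-Glo detection mix; 8 min ambient, luminescence read.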
# NPC1 prom act = activators of NPC1 promoter | 320,000 compounds, 2.4% hits | Potency, µM (titrated, usually from 9.22 µM), usual class: activators | AID 485313 | Huh7 NPC1 promoter luciferase reporter, 24 h; further: nearly all actives have a fitted effect of over 60% in size
#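 Compounds in DMSO were transferred onto Huh7 NPC1-luciferase reporter cells pre-incubated 2 h; after 24 h at 37 °C, Amplite reagent was dispensed and luminescence recorded 10 min later.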
# SMN2 splice up = increases expression of the SMN2 splice variant; AID 1458; 210,000 compounds, 2.8% hits; HEK293 SMN2-luciferase splicing reporter, luminescence, 30-36 h; Potency, µM (doses to about 46.1 µM), most hits filed as activators; further: nearly all actives have a fitted effect of over 55% in size
#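 HEK293 cells carry an SMN2 minigene-luciferase reporter in which exon 7 inclusion puts luciferase in frame. Cells were seeded at 2000 cells/well, attached for 10-12 hours, then exposed to compounds for 30-36 hours at 37C before ONE-Glo luminescence.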
# Numbers stand for hits; - = inactive; ? = inconclusive; . = no result shown; [ ] = another dose, or the depositor's remark. The call rests on the fitted dose curve; in most records, active means well fitted curve in the direction sought with a large enough effect; inconclusive means small, poorly fitted or top-dose-only effect, or another doubt; inactive means no such curve, though single readings can be large; an effect the other way counts as inactive or inconclusive.
SMILES,ELG1 genotoxic,Rab9 promoter act,FLuc modulator,Luc counter,NPC1 prom act,SMN2 splice up
CCOc1cc(/C=N/NC(=O)c2cc(-c3cccc(OC)c3)n[nH]2)ccc1O,.,.,.,-,.,.
O=C(Nc1ccc2ccccc2c1)c1cccc([N+](=O)[O-])c1,?,?,12µM,.,?,.
Cc1ccc(C(=O)C2CCNCC2)cc1,-,-,-,-,-,-
C/C(=N/Nc1ccc2ccccc2n1)c1ccccc1O,.,.,.,-[7.66 µM],.,?
CCn1cc2nc(SCc3cccc(C(F)(F)F)c3)n(Cc3ccc(C)cc3)c(=O)c2n1,.,.,-,.,.,.
O=C(NNC(=S)NC(=O)c1sc2ccccc2c1Cl)c1ccc(Cl)cc1,-,-,?,-,-,-
CCCc1cc(C(=O)Nc2cc(OC)ccc2OC)cs1,-,-,19µM,.,-,.
CCCCC(=O)OCC(=O)c1[nH]c(C)c(C(C)=O)c1C,-,-,11µM,-,-,-
COc1ccc(C(=O)Nc2ccccc2C(=O)Nc2ccncc2)cc1,?,?,1.7µM,.,?,.
CC(C)OCCCNC(=O)CCCN1C(=O)CCn2nc(-c3cccn3C)cc21,.,.,-,.,.,.
CCCCCCCc1cc2c(cn1)=C(OC)C(C)(OC(C)=O)C(=O)C=2Cl (stereo not given),.,.,.,-,.,-
COc1ccc(NC(=O)O/N=C2/CCCc3ccc(OC)cc32)cc1,-,-,?,.,-,.
Cc1ccc(OCCCN2CCOCC2)c([N+](=O)[O-])c1,?,?,21µM,-,?,?
CCOc1ccc(NC(=O)COC(=O)CCC(=O)c2cccs2)cc1,-,-,?,.,-,.
CC1CCC(NC(=O)c2ccc3c(c2)OCO3)CC1 (stereo not given),0.46µM,0.45µM,2.7µM,.,0.32µM,.
COC(=O)c1cnn(-c2cc(Oc3ccccc3)ncn2)c1N,?,2.5µM,?,.,?,.
O=C(Nc1ccsc1C(=O)O)c1cccc(Oc2ccccc2)c1,?,0.89µM,0.76µM,.,1.8µM,.
COc1ccc2c(c1)C(=O)CC(c1ccc3c(c1)OCCO3)O2 (stereo not given),-,?,21µM,.,?,.
COc1ccccc1N1CCN(C(=O)CCn2cnc3onc(-c4ccc(F)cc4)c3c2=O)CC1,.,.,-,.,.,.
COc1ccc(C(=O)NCc2ccccc2OC)cc1,-,-,-,-,-,-
CC(C)(C)S(=O)(=O)c1cnc(-c2ccc(Cl)cc2)nc1N,-,2.2µM,?,.,2.5µM,.
COc1ccc(C(=O)Nc2cc(C)on2)c(OC)c1,?,3.2µM,11µM,.,3.2µM,.
CC(C)(C)c1ccc(C(=O)c2c[nH]c(C(=O)O)c2)cc1,-,?,2.13µM,-,?,12.6µM
O=C(CSc1nnc(NC(=O)c2ccco2)s1)NCc1ccc2c(c1)OCO2,-,-,?,-,-,-
COCCNC(=O)CSc1nnc(NC(=O)Nc2ccc(C)cc2)s1,.,.,12µM,.,.,.
SMILES,ELG1 genotoxic,Rab9 promoter act,FLuc modulator,Luc counter,NPC1 prom act,SMN2 splice up
COc1cc(/C=N\Nc2cc(=O)n(C)c(=O)n2C)ccc1O,-,-,?,-,-,-
Cc1ccccc1-c1nc(-c2ccc(NC(=O)c3cccs3)cc2)no1,-,3.98µM,13.5µM,-,?,-
CCc1ccccc1N(CC)C(=O)c1cc2c(s1)-c1ccccc1SC2,.,.,-,.,.,-
CN(C)c1ncnc2c1ncn2C1OC(CO)C(O)C1O (stereo not given),-,-,-,-,-,5.62µM
Cc1cc(NC(=O)c2cccc([N+](=O)[O-])c2)no1,-,-,-,.,-,.
CCn1nc(C)c(Br)c1-c1nc(CS(=O)(=O)c2ccsc2)no1,-,-,-,.,-,.
O=C(Nc1ccc(Cl)cc1Cl)c1ccc2c(=O)n3c(nc2c1)CCC3,?,1.4µM,11µM,.,1.8µM,.
COc1ccc(OC)c(Nc2nc3ccccc3nc2-n2nc(C)cc2C)c1,.,.,-,.,.,-
CCN(CC)CCC[C@H](C)Nc1c2ccc(Cl)cc2nc2ccc(OC)cc12,.,.,.,-,.,-
O=C(COc1ccc(Br)cc1)NCc1cn2ccccc2n1,-,-,-,.,-,.
O=C(Nc1ccccc1)C1=C[C@@H](C2CC2)C[C@@H](OCCCCO)O1,?,-,17µM,.,-,.
CCOc1ccc(C(CC(=O)O)NC(=O)COc2ccc3ccccc3c2)cc1OC (stereo not given),-,-,-,.,-,.
Clc1ccc(-c2csc(Nc3ccccc3)[n+]2Cc2ccco2)c(Cl)c1,-,2.8µM,12µM,-,?,-
Nc1ccc(-c2ccc(N)c(O)c2)cc1O,.,.,.,.,.,-
COc1ccc(NC(=O)c2oc3ccc4c(c3c2C)C(=O)CC(C)(C)O4)cc1OC,.,.,0.43µM,.,.,.
COc1ccc(CNC(=O)Cc2c(C)c3ccc(O)cc3oc2=O)cc1,.,.,7.6µM,.,.,-
COc1ccc(CNC(=O)Nc2ccccc2)cc1,?,3.5µM,19µM,.,?,.
COc1ccc(-c2nnc(-c3ccc(N(C)C)cc3)o2)cc1,.,.,2.1µM,-,.,-
COc1ccc(/C=N/NC(=O)c2ccc(COc3ccccc3Cl)o2)cc1,-,-,2.7µM,-,-,-
Cc1cc(NC(NC(=O)c2ccco2)(C(F)(F)F)C(F)(F)F)no1,-,-,-,-,-,-
N#C/C(=C\c1ccc(N2CCOCC2)o1)C(=O)NCCc1ccccc1,-,-,27µM,-,-,-
CCCN1C(=O)CN(C2CCCCCC2)C(=O)C1c1ccc(OCC)c(OC)c1 (stereo not given),.,.,-,.,.,.
COc1cccc(OCc2nc3ccccc3[nH]2)c1,?,3.55µM,6.75µM,?,3.16µM,12.6µM
Cc1csc2c(N3CCN(C(=O)c4ccc(C(C)(C)C)cc4)CC3)ncnc12,-,-,26.9µM,.,-,.
O=C(/C=C/c1nc2ccccc2s1)N1CCCCCC1,?,2µM,15µM,-,3.2µM,.
SMILES,ELG1 genotoxic,Rab9 promoter act,FLuc modulator,Luc counter,NPC1 prom act,SMN2 splice up
Cc1ccc(N(CC(=O)NCCSc2ccccc2)S(=O)(=O)c2ccc(F)cc2)cc1,.,.,-,.,.,-
CN(CC(=O)Nc1ccc(Cl)c(C(F)(F)F)c1)C(=O)CCCNC(=O)c1ccc(Cl)cc1,-,-,19µM,.,-,.
COc1ccccc1NC(=O)c1ccc(-c2ccc(Br)cc2)o1,-,-,8.5µM,-,-,-
COc1ccc(N2CSC3=C(C#N)C(c4cc(OC)c(OC)cc4OC)CC(=O)N3C2)c(OC)c1 (stereo not given),-,-,?,-,-,-
COc1ccc(CC(=O)NCc2nnc(SCC(=O)Nc3cccc(F)c3)n2C)cc1,-,-,15µM,-,-,-
Cc1ccc2[nH]c(=O)c(CN(C)C(=O)c3cccs3)cc2c1,-,-,-,-,-,-
Cc1c(C(=O)Nc2nc3ccccc3[nH]2)oc2c(Cl)cccc12,?,-,-,-,-,?
CN(C)S(=O)(=O)c1cccc(C(=O)N=C2N=C3C=CC(Cl)=CN3Cc3ccccc32)c1,?,3.5µM,17µM,.,2.5µM,.
COc1ccc2c(=O)c(Oc3ccc(C(=O)O)cc3)c(C(F)(F)F)oc2c1,?,?,?,-,?,2.5µM
